PubChem BioAssay AID1159580 (chemical genetic matrix, 2015)
The whole screen tested about 5,500 compounds, of which about 2,000 (36%) were called active. Roughly 18% stayed inconclusive and do not appear here. No stated cut-off is given here; in the data, active means normalized growth mostly below about 0.91 (no sharp cut-off); inconclusive means no clear call, values can overlap the other calls; inactive means mostly above about 0.92. The list shows a part of the results.

Experiment: chemical genetic growth profiling, strain panel (AID 1159580);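 further: tested at 20 µM; growth read once vehicle control cultures reached saturation at 30 °C; 1 = growth at the plate median or of vehicle wells; lower values mean less growth of the strain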
Conditions: growth OD

Measured: normalized growth

O=C(/C=C/C=C/c1ccc2c(c1)OCO2)N1CCCCC1
active: S. cerevisiae deletion strains, locus YKR001C, strain vps1, active compounds read low 0.796 | S. cerevisiae deletion strains, locus YLR221C, strain rsa3, active compounds read low 0.9 | S. cerevisiae deletion strains, locus YLR262C, strain YPT6 (second series), active compounds read low 0.71 | S. cerevisiae deletion strains, locus YLR268W, strain sec22, active compounds read low 0.807 | S. cerevisiae deletion strains, locus YLR320W, strain mms22, active compounds read low 0.808 | S. cerevisiae deletion strains, locus YLR342W, strain FKS1 (second series), active compounds read low 0.781 | S. cerevisiae deletion strains, locus YLR342W, strain FKS1, active compounds read low 0.851 | S. cerevisiae deletion strains, locus YLR418C, strain cdc73, active compounds read low 0.701 | S. cerevisiae deletion strains, locus YNL071W, strain lat1, active compounds read low 0.674 | S. cerevisiae deletion strains, locus YNL307C, strain MCK1, active compounds read low 0.729 | S. cerevisiae deletion strains, locus YOR184W, strain ser1, active compounds read low 0.753 | S. cerevisiae deletion strains, locus YOR270C, strain vph1, active compounds read low 0.633 | S. cerevisiae deletion strains, locus YPL051W, strain arl3, active compounds read low 0.896 | S. cerevisiae deletion strains, locus YPR163C, strain tif3, active compounds read low 0.856
inactive: S. cerevisiae deletion strains, locus YJR075W, strain HOC1, active compounds read low 0.9 | S. cerevisiae deletion strains, locus YKL009W, strain mrt4, active compounds read low 0.886 | S. cerevisiae deletion strains, locus YKL068W, active compounds read low 0.966 | S. cerevisiae deletion strains, locus YKL085W, strain MDH1 (second series), active compounds read low 0.953 | S. cerevisiae deletion strains, locus YKL085W, strain MDH1, active compounds read low 0.953 | S. cerevisiae deletion strains, locus YKL160W, strain elf1, active compounds read low 0.919 | S. cerevisiae deletion strains, locus YKL190W, strain CNB1, active compounds read low 0.974 | S. cerevisiae deletion strains, locus YKR026C, strain gcn3, active compounds read low 0.992 | S. cerevisiae deletion strains, locus YKR091W, strain srl3, active compounds read low 0.977 | S. cerevisiae deletion strains, locus YLL001W, strain dnm1, active compounds read low 0.935 | S. cerevisiae deletion strains, locus YLL026W, active compounds read low 0.956 | S. cerevisiae deletion strains, locus YLL041C, strain sdh2, active compounds read low 0.964 | S. cerevisiae deletion strains, locus YLR027C, strain aat2, active compounds read low 0.945 | S. cerevisiae deletion strains, locus YLR039C, strain RIC1, active compounds read low 0.72 | S. cerevisiae deletion strains, locus YLR058C, strain SHM2, active compounds read low 0.968 | S. cerevisiae deletion strains, locus YLR102C, strain apc9, active compounds read low 0.94 | S. cerevisiae deletion strains, locus YLR113W, strain HOG1, active compounds read low 0.973 | S. cerevisiae deletion strains, locus YLR258W, strain gsy2, active compounds read low 0.92 | S. cerevisiae deletion strains, locus YLR262C, strain YPT6, active compounds read low 0.785 | S. cerevisiae deletion strains, locus YLR330W, strain CHS5, active compounds read low 0.969 | S. cerevisiae deletion strains, locus YLR357W, strain rsc2, active compounds read low 1.08 | S. cerevisiae deletion strains, locus YLR370C, strain arc18, active compounds read low 0.952 | S. cerevisiae deletion strains, locus YLR371W, strain rom2, active compounds read low 0.959 | S. cerevisiae deletion strains, locus YLR384C, strain iki3, active compounds read low 0.976 | S. cerevisiae deletion strains, locus YML016C, strain PPZ1, active compounds read low 0.961 | S. cerevisiae deletion strains, locus YML032C, strain rad52, active compounds read low 0.914 | S. cerevisiae deletion strains, locus YML120C, strain ndi1, active compounds read low 0.932 | S. cerevisiae deletion strains, locus YML124C, strain tub3, active compounds read low 0.945 | S. cerevisiae deletion strains, locus YMR058W, strain fet3, active compounds read low 0.93 | S. cerevisiae deletion strains, locus YMR078C, strain ctf18, active compounds read low 0.932 | S. cerevisiae deletion strains, locus YMR125W, strain sto1, active compounds read low 0.961 | S. cerevisiae deletion strains, locus YMR129W, active compounds read low 0.959 | S. cerevisiae deletion strains, locus YMR205C, strain PFK2, active compounds read low 0.892 | S. cerevisiae deletion strains, locus YMR223W, strain ubp8, active compounds read low 0.91 | S. cerevisiae deletion strains, locus YMR231W, strain pep5, active compounds read low 0.99 | S. cerevisiae deletion strains, locus YMR263W, strain SAP30, active compounds read low 0.921 | S. cerevisiae deletion strains, locus YMR307W, strain GAS1, active compounds read low 0.621 | S. cerevisiae deletion strains, locus YNL067W, strain RPL9B, active compounds read low 0.907 | S. cerevisiae deletion strains, locus YNL128W, strain TEP1, active compounds read low 0.991 | S. cerevisiae deletion strains, locus YNL153C, strain GIM3, active compounds read low 0.953 | S. cerevisiae deletion strains, locus YNL183C, strain NPR1, active compounds read low 0.95 | S. cerevisiae deletion strains, locus YNL209W, strain ssb2, active compounds read low 0.949 | S. cerevisiae deletion strains, locus YNL233W, strain BNI4, active compounds read low 0.89 | S. cerevisiae deletion strains, locus YNL248C, strain rpa49, active compounds read low 0.94 | S. cerevisiae deletion strains, locus YNL250W, strain rad50, active compounds read low 0.95 | S. cerevisiae deletion strains, locus YNL271C, strain bni1, active compounds read low 0.933 | S. cerevisiae deletion strains, locus YNL298W, strain CLA4, active compounds read low 0.92 | S. cerevisiae deletion strains, locus YNL322C, strain KRE1 (second series), active compounds read low 0.965 | S. cerevisiae deletion strains, locus YNL322C, strain KRE1, active compounds read low 0.981 | S. cerevisiae deletion strains, locus YNR049C, strain mso1, active compounds read low 0.977 | S. cerevisiae deletion strains, locus YNR052C, strain pop2, active compounds read low 0.963 | S. cerevisiae deletion strains, locus YOL006C, strain TOP1, active compounds read low 0.598 | S. cerevisiae deletion strains, locus YOL012C, strain htz1 1.13 | S. cerevisiae deletion strains, locus YOL147C, strain pex11, active compounds read low 0.951 | S. cerevisiae deletion strains, locus YOR001W, strain rrp6, active compounds read low 0.956 | S. cerevisiae deletion strains, locus YOR061W, strain CKA2, active compounds read low 0.979 | S. cerevisiae deletion strains, locus YOR069W, strain VPS5, active compounds read low 0.98 | S. cerevisiae deletion strains, locus YOR070C, strain gyp1, active compounds read low 0.935 | S. cerevisiae deletion strains, locus YOR080W, strain dia2, active compounds read low 0.996 | S. cerevisiae deletion strains, locus YOR083W, strain WHI5, active compounds read low 0.909 | S. cerevisiae deletion strains, locus YOR106W, strain vam3, active compounds read low 0.925 | S. cerevisiae deletion strains, locus YOR136W, strain idh2, active compounds read low 0.964 | S. cerevisiae deletion strains, locus YOR144C, strain elg1, active compounds read low 0.948 | S. cerevisiae deletion strains, locus YOR231W, strain MKK1, active compounds read low 0.982 | S. cerevisiae deletion strains, locus YOR265W, strain rbl2, active compounds read low 0.961 | S. cerevisiae deletion strains, locus YOR290C, strain snf2, active compounds read low 0.929 | S. cerevisiae deletion strains, locus YOR316C, strain cot1, active compounds read low 0.946 | S. cerevisiae deletion strains, locus YPL055C, strain LGE1, active compounds read low 0.827 | S. cerevisiae deletion strains, locus YPL078C, strain atp4, active compounds read low 0.914 | S. cerevisiae deletion strains, locus YPL106C, strain sse1, active compounds read low 0.92 | S. cerevisiae deletion strains, locus YPL240C, strain hsp82, active compounds read low 0.946 | S. cerevisiae deletion strains, locus YPL241C, strain CIN2, active compounds read low 0.969 | S. cerevisiae deletion strains, locus YPL256C, strain CLN2, active compounds read low 0.914 | S. cerevisiae deletion strains, locus YPR119W, strain clb2, active compounds read low 0.936 | S. cerevisiae deletion strains, locus YPR141C, strain kar3, active compounds read low 0.946 | S. cerevisiae deletion strains, locus YPR167C, strain met16, active compounds read low 0.948 | S. cerevisiae deletion strains, strain wtn01, active compounds read low 0.9 | S. cerevisiae strains, strain wild type, active compounds read low 0.948
